According to PubChem BioAssay AID1159580 (chemical genetic matrix, 2015):
Among all 5,500 compounds or so, about 2,000 (36%) were called active. Roughly 18% stayed inconclusive and do not appear here. Cut-off read from the data, not from the text of the source: active = normalized growth mostly below about 0.91 (no sharp cut-off); inconclusive = no clear call, values can overlap the other calls; inactive = mostly above about 0.92. This is one part of the list.

Assay: chemical genetic growth profiling, strain panel (AID 1159580);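 note: tested at 20 µM; growth read once vehicle control cultures reached saturation at 30 °C; 1 = growth at the plate median or of vehicle wells; lower values mean less growth of the strain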
Conditions: growth OD

Measured: normalized growth

CCNc1nc(Cl)nc(NCC)n1
inactive: S. cerevisiae deletion strains, locus YJR043C, strain POL32, hits give low values 0.939 | S. cerevisiae deletion strains, locus YJR075W, strain HOC1, hits give low values 0.998 | S. cerevisiae deletion strains, locus YKL009W, strain mrt4, hits give low values 1.01 | S. cerevisiae deletion strains, locus YKL068W, hits give low values 0.995 | S. cerevisiae deletion strains, locus YKL085W, strain MDH1 (second series), hits give low values 1 | S. cerevisiae deletion strains, locus YKL085W, strain MDH1, hits give low values 1 | S. cerevisiae deletion strains, locus YKL160W, strain elf1, hits give low values 1 | S. cerevisiae deletion strains, locus YKL190W, strain CNB1, hits give low values 1 | S. cerevisiae deletion strains, locus YKR001C, strain vps1, hits give low values 1.02 | S. cerevisiae deletion strains, locus YKR026C, strain gcn3, hits give low values 0.985 | S. cerevisiae deletion strains, locus YKR091W, strain srl3, hits give low values 0.996 | S. cerevisiae deletion strains, locus YLL001W, strain dnm1, hits give low values 1 | S. cerevisiae deletion strains, locus YLL026W, hits give low values 0.981 | S. cerevisiae deletion strains, locus YLL041C, strain sdh2, hits give low values 0.992 | S. cerevisiae deletion strains, locus YLR027C, strain aat2, hits give low values 0.977 | S. cerevisiae deletion strains, locus YLR039C, strain RIC1, hits give low values 1 | S. cerevisiae deletion strains, locus YLR058C, strain SHM2, hits give low values 0.999 | S. cerevisiae deletion strains, locus YLR102C, strain apc9, hits give low values 1.01 | S. cerevisiae deletion strains, locus YLR221C, strain rsa3, hits give low values 0.987 | S. cerevisiae deletion strains, locus YLR258W, strain gsy2, hits give low values 0.989 | S. cerevisiae deletion strains, locus YLR262C, strain YPT6 (second series), hits give low values 0.992 | S. cerevisiae deletion strains, locus YLR262C, strain YPT6, hits give low values 0.997 | S. cerevisiae deletion strains, locus YLR268W, strain sec22, hits give low values 1 | S. cerevisiae deletion strains, locus YLR320W, strain mms22, hits give low values 0.986 | S. cerevisiae deletion strains, locus YLR330W, strain CHS5, hits give low values 0.994 | S. cerevisiae deletion strains, locus YLR342W, strain FKS1 (second series), hits give low values 0.995 | S. cerevisiae deletion strains, locus YLR342W, strain FKS1, hits give low values 0.991 | S. cerevisiae deletion strains, locus YLR357W, strain rsc2, hits give low values 0.953 | S. cerevisiae deletion strains, locus YLR370C, strain arc18, hits give low values 1.02 | S. cerevisiae deletion strains, locus YLR371W, strain rom2, hits give low values 1 | S. cerevisiae deletion strains, locus YLR384C, strain iki3, hits give low values 0.976 | S. cerevisiae deletion strains, locus YLR418C, strain cdc73, hits give low values 0.985 | S. cerevisiae deletion strains, locus YML016C, strain PPZ1, hits give low values 1 | S. cerevisiae deletion strains, locus YML032C, strain rad52, hits give low values 1.01 | S. cerevisiae deletion strains, locus YML120C, strain ndi1, hits give low values 1.03 | S. cerevisiae deletion strains, locus YML124C, strain tub3, hits give low values 1.01 | S. cerevisiae deletion strains, locus YMR058W, strain fet3, hits give low values 0.999 | S. cerevisiae deletion strains, locus YMR078C, strain ctf18, hits give low values 1.01 | S. cerevisiae deletion strains, locus YMR125W, strain sto1, hits give low values 0.99 | S. cerevisiae deletion strains, locus YMR129W, hits give low values 0.997 | S. cerevisiae deletion strains, locus YMR205C, strain PFK2, hits give low values 0.997 | S. cerevisiae deletion strains, locus YMR223W, strain ubp8, hits give low values 1.01 | S. cerevisiae deletion strains, locus YMR231W, strain pep5, hits give low values 0.995 | S. cerevisiae deletion strains, locus YMR263W, strain SAP30, hits give low values 1.01 | S. cerevisiae deletion strains, locus YMR307W, strain GAS1, hits give low values 1.06 | S. cerevisiae deletion strains, locus YNL067W, strain RPL9B, hits give low values 0.988 | S. cerevisiae deletion strains, locus YNL071W, strain lat1, hits give low values 0.998 | S. cerevisiae deletion strains, locus YNL128W, strain TEP1, hits give low values 0.997 | S. cerevisiae deletion strains, locus YNL153C, strain GIM3, hits give low values 0.985 | S. cerevisiae deletion strains, locus YNL209W, strain ssb2, hits give low values 0.992 | S. cerevisiae deletion strains, locus YNL233W, strain BNI4, hits give low values 1.01 | S. cerevisiae deletion strains, locus YNL248C, strain rpa49, hits give low values 0.989 | S. cerevisiae deletion strains, locus YNL250W, strain rad50, hits give low values 1.01 | S. cerevisiae deletion strains, locus YNL271C, strain bni1, hits give low values 1.01 | S. cerevisiae deletion strains, locus YNL298W, strain CLA4, hits give low values 1.02 | S. cerevisiae deletion strains, locus YNL307C, strain MCK1, hits give low values 1.01 | S. cerevisiae deletion strains, locus YNL322C, strain KRE1 (second series), hits give low values 0.997 | S. cerevisiae deletion strains, locus YNL322C, strain KRE1, hits give low values 0.996 | S. cerevisiae deletion strains, locus YNR049C, strain mso1, hits give low values 0.988 | S. cerevisiae deletion strains, locus YNR052C, strain pop2, hits give low values 1.02 | S. cerevisiae deletion strains, locus YOL006C, strain TOP1, hits give low values 1.04 | S. cerevisiae deletion strains, locus YOL012C, strain htz1 1.15 | S. cerevisiae deletion strains, locus YOL147C, strain pex11, hits give low values 1.01 | S. cerevisiae deletion strains, locus YOR001W, strain rrp6, hits give low values 0.982 | S. cerevisiae deletion strains, locus YOR061W, strain CKA2, hits give low values 0.994 | S. cerevisiae deletion strains, locus YOR069W, strain VPS5, hits give low values 1 | S. cerevisiae deletion strains, locus YOR070C, strain gyp1, hits give low values 0.983 | S. cerevisiae deletion strains, locus YOR080W, strain dia2, hits give low values 0.998 | S. cerevisiae deletion strains, locus YOR083W, strain WHI5, hits give low values 1.01 | S. cerevisiae deletion strains, locus YOR106W, strain vam3, hits give low values 1.01 | S. cerevisiae deletion strains, locus YOR136W, strain idh2, hits give low values 1 | S. cerevisiae deletion strains, locus YOR144C, strain elg1, hits give low values 1 | S. cerevisiae deletion strains, locus YOR184W, strain ser1, hits give low values 1.02 | S. cerevisiae deletion strains, locus YOR265W, strain rbl2, hits give low values 0.979 | S. cerevisiae deletion strains, locus YOR270C, strain vph1, hits give low values 1.02 | S. cerevisiae deletion strains, locus YOR290C, strain snf2, hits give low values 1.02 | S. cerevisiae deletion strains, locus YOR316C, strain cot1, hits give low values 1 | S. cerevisiae deletion strains, locus YPL051W, strain arl3, hits give low values 0.987 | S. cerevisiae deletion strains, locus YPL055C, strain LGE1, hits give low values 0.992 | S. cerevisiae deletion strains, locus YPL078C, strain atp4, hits give low values 1.03 | S. cerevisiae deletion strains, locus YPL106C, strain sse1, hits give low values 0.987 | S. cerevisiae deletion strains, locus YPL240C, strain hsp82, hits give low values 0.999 | S. cerevisiae deletion strains, locus YPL241C, strain CIN2, hits give low values 0.995 | S. cerevisiae deletion strains, locus YPR119W, strain clb2, hits give low values 0.998 | S. cerevisiae deletion strains, locus YPR141C, strain kar3, hits give low values 1 | S. cerevisiae deletion strains, locus YPR163C, strain tif3, hits give low values 1 | S. cerevisiae deletion strains, locus YPR167C, strain met16, hits give low values 0.996 | S. cerevisiae deletion strains, strain wtn01, hits give low values 1.01 | S. cerevisiae strains, strain wild type, hits give low values 0.997
